In ChEMBL document CHEMBL3988442, “University of Dundee, Small-Polar-MMV Screening Library” (2021):

biological target: T1, Aspartate--tRNA(Asp/Asn) ligase (Mycobacterium tuberculosis (strain ATCC 25618 / H37Rv)) (UniProt P9WFW3); assay: Assay for Asp RNA synthetase-1 from Mycobacterium tuberculosis; format: functional; set-up: scale not given: in the data most compounds retested in dose-response had high values; conditions: 30 µM
T1 sequence (whole entry): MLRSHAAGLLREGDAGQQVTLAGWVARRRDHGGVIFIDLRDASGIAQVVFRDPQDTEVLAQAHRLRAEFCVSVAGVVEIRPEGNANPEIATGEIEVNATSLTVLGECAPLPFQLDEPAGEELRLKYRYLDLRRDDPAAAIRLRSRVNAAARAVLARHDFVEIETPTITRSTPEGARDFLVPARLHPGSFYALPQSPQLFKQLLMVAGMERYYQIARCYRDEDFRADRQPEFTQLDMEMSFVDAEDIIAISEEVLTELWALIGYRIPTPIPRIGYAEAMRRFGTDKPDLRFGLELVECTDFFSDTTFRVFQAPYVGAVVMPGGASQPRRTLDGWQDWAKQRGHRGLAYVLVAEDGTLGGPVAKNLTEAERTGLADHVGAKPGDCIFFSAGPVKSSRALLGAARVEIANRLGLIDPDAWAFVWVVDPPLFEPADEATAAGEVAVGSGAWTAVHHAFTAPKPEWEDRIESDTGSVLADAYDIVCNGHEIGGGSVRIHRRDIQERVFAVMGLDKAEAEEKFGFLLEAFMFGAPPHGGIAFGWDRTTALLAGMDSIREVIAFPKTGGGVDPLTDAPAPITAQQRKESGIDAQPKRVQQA

Row | SMILES | Percent Effect [%]
1 | c1ccc2sc(CN3CCCC3c3noc(C4CC4)n3)nc2c1 (stereo unspecified) | -1.34
2 | CC1CCCN(Cc2c(C3CCOCC3)[nH]c3ncccc23)C1 (stereo unspecified) | 3.59
3 | Cc1ccc(C(=O)NCCNc2ncccc2C#N)c(=O)[nH]1 | -1.85
4 | CCN1CCN(C(=O)c2cc(C(=O)OC)nn2-c2ccccc2)CC1 | 2.94
5 | Cc1cc(C)n(C2CN(CC(O)c3ccc4c(c3)OCO4)C2)n1 (stereo unspecified) | -5.92
6 | Cc1ccccc1C(=O)NCc1ccc(N2CCNC(=O)C2)c(F)c1 | -0.569
7 | Cc1noc(C)c1C(=O)NCC(c1ccc(F)cc1)N(C)C (stereo unspecified) | 1.51
8 | COc1ccc(C[C@H]2CN(c3nnc(C)s3)CC[C@@H]2OC)cc1 | 7.75
9 | Cc1cc2nc(SCC(=O)N3CCCC3)n(-c3ccccc3)c(=O)c2[nH]1 | 15.3
10 | O=C(c1cc(Cl)c2c(c1)OCO2)N1CCN(c2ccccn2)CC1 | -0.949
11 | Cc1cc2c(=O)n3c(nc2s1)CCN(Cc1cnn(C)c1C)CC3 | -4.72
12 | O=C(C1CCOCC1)N1CCc2ncnc(-c3ccc(F)cc3)c2CC1 | -1.43
13 | Cc1ccc(S(=O)(=O)N2CSCC2C(=O)N(C)C2CC2)cc1Cl (stereo unspecified) | 3.03
14 | Cc1ncc(CNC(=O)CCc2cccc(F)c2)c(C2CCCN2C)n1 (stereo unspecified) | 1.77
15 | NC(=O)C1CCN(c2nc3nccc(-c4ccccn4)c3c(=O)[nH]2)CC1 | 1.02
16 | CCOc1nc2cccnc2n(CC(=O)NCCOC)c1=O | -2.81
17 | COCc1cc(O)nc(C2CCCN(Cc3cc(OC)ccc3F)C2)n1 (stereo unspecified) | 1.71
18 | CC(=O)N1CC(=O)N(c2cnn(C)c2)CC12CCN(CC1CC1)C2 (stereo unspecified) | 4.21
19 | CCN1CCN(CC(O)c2ccc(F)cc2)CC1 (stereo unspecified) | -6.48
20 | CNc1cc(C)nc(C2CN(Cc3cc[nH]n3)CCO2)c1 (stereo unspecified) | -0.432
21 | Cc1cnn(CCNCc2csc(-c3cccs3)n2)c1 | -6.55
